The values below come from PubChem BioAssay.

Several values for one entry are separate records, joined by “and”; a condition that tells them apart may be missing. Equal entries are not always repeated. Records with an inconclusive call do not appear. For part of these data: Entries with a potency or affinity are not part of this list. Activity calls are given as the source filed them.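 Rule for the calls, unless noted: active = z-score of at least 1.8 in each of two replicates, scored against plate mean and spread of sample wells; inactive = the rest.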

Experiment [1] can be described thus: P. berghei load reduction in hepatocytes – cell-based, HepG2, luciferase luminescence, HepG2 viability, primary screen (AID 624349; in the data active = parasite load remaining mostly below about 12%, no sharp cut-off; inactive = mostly above about 10%;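 note: 100% = mean of DMSO negative control wells on the same plate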). To be noted: P. berghei liver stage in HepG2, luciferase luminescence, concentration not given here; parasite load remaining: stronger effect = lower value; viability: measured here: HepG2 viability without parasites.
For experiment [2], the target named is 6-phosphogluconate dehydrogenase, decarboxylating (Homo sapiens) (UniProt P52209). Briefly: inhibition of human phosphogluconate dehydrogenase – biochemical, recombinant enzyme, NADPH absorbance, primary screen (AID 1159550;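 active = at least 20% inhibition of 6-phosphogluconate dehydrogenase activity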). To be noted: recombinant 6PGD, NADPH absorbance 341 nm; at 10 µM; stronger effect = higher value.
Experiment [3] can be described thus: viability loss in pontine glioma line – cell-based, SU-DIPG-XIII, MIPE4.0, CellTiter-Glo, qHTS, dose response (AID 1347061; cut-off not given, nearly all actives have AC50 up to about 37 µM;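 note: cells exposed to compound for 48 hours before readout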). To be noted: CellTiter-Glo ATP luminescence. A general note: ATP-based viability assays read luminescence as a measure of living cells.
Experiment [4] in a line: viability loss in pontine glioma line – cell-based, JHH-DIPG-1, MIPE4.0, CellTiter-Glo, qHTS, dose response (AID 1347062; cut-off not given, nearly all actives have AC50 up to about 27 µM;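 for AC50: cells exposed to compound for two days before readout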). The conditions noted are these: JHH-DIPG-1 viability, CellTiter-Glo ATP luminescence.
Experiment [5] is described as follows: viability loss in pontine glioma line – cell-based, SU-DIPG-IV, MIPE4.0, CellTiter-Glo, qHTS, dose response (AID 1347063; cut-off not given, nearly all actives have AC50 up to about 30 µM;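 note: compound exposure lasted 48 hours before the viability readout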). The conditions noted are these: CellTiter-Glo ATP luminescence.
Experiment [6] is described as follows: viability loss with induced miR-34 in A549 – imaging, A549 dox-inducible miR-34, nuclei and caspase counts, primary screen (AID 1347080;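 active = compounds whose cell count with miR-34 switched on is under 0.7 times the count with it off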). To be noted: A549 miR-34 inducible, Hoechst nuclei count, 48 h.
A short description of experiment [7]: MELAS cybrid and Rieske KO viability enhancers – cell-based, MELAS cybrids, Rieske KO mouse fibroblasts, CellTiter-Glo, primary screen (AID 1508586;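 active = mean z-score across replicates of 1.96 or higher in either the MELAS or the Rieske mutant cell line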;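 note: z relative to plate mean and SD of compound and empty wells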). The conditions noted are these: low glucose.
Experiment [8] concerns the target Mitogen-activated protein kinase 7 (Homo sapiens) (UniProt Q13164). Nature of the experiment: Gal4-ERK5 driven luciferase induction – cell-based, HTS, primary screen (AID 1508626;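 active = luciferase signal above three times the same-plate solvent-only control wells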;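 note: luciferase driven by Gal4-ERK5 fusion binding five Gal4 sites before minimal TATA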). To be noted: HeLa Gal4-ERK5 transactivation, 18 h, at 5 µM, stronger effect = higher value.
The nature of experiment [9]: galactose survival enhancers in mitochondrial complex I cybrids – cell-based, galactose medium, ATP luminescence, primary screen (AID 1645843).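 Note: positive z means more ATP and so rescue of galactose-driven cybrid death.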 To be noted: complex I mutant cybrid cells, 72 h, stronger effect = higher value.
A short description of experiment [10]: viability loss in pontine glioma line – cell-based, SU-DIPG-XVII, MIPE5.0, CellTiter-Glo, qHTS, dose response (AID 1347060; cut-off not given, nearly all actives have AC50 up to about 26 µM;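 for AC50: cells exposed to compound for 48 hours before viability readout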). The conditions noted are these: CellTiter-Glo ATP luminescence.
A short description of experiment [11]: JHH-DIPG-1 glioma cell viability, MIPE5.0 library, CellTiter-Glo luminescence, qHTS (AID 1347067; cut-off not given, nearly all actives have AC50 up to about 26 µM;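 note: cells exposed to compound for 48 hours before readout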). To be noted: JHH-DIPG-1 glioma viability, CellTiter-Glo ATP luminescence.
Experiment [12] in a line: growth inhibition, single agents and combos, ICB984, cell-based, cisplatin or BGB combos, synergistic combos for chromothripsis tumors (AID 1671451; call rule not given here;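 note: cells exposed for 96 hours before readout; 0% = vehicle DMSO and 100% = killing by high DMSO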). To be noted: ICB984 medulloblastoma cells, drug combinations, stronger effect = higher value.
Experiment [13] in a line: blockers of polyQ-driven CASP3 activation – cell-based (AID 1583). The conditions noted are these: polyglutamine-induced caspase-3 activation, cell assay; stronger effect = higher value;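 tested at 10 µM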.
A short description of experiment [14]: yeast 75Q aggregation reduction – 75Q-TubU reporter (AID 1593). The conditions noted are these: Yeast 75Q polyglutamine aggregation reporter.
Experiment [15] can be described thus: restoration of touch response, mutant HTT neurons – whole organism, C. elegans mechanosensory neurons, N-terminal huntingtin (AID 1599). The conditions noted are these: C. elegans polyQ-huntingtin mechanosensory neurons, stronger effect = higher value.
Experiment [16] is described as follows: blockers of cytochrome c efflux from mitochondria – biochemical, purified mitochondria (AID 1603).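 Note: mouse liver mitochondria challenged with calcium chloride; signal normalized to the plate average as 100%.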 The conditions noted are these: stronger effect = lower value.
A short description of experiment [17]: polyglutamine aggregate formation blockers (AID 1604). The conditions noted are these: polyglutamine-induced protein aggregation inhibition assay; stronger effect = higher value; tested at 2.5 µM.
A short description of experiment [18]: glutamate transport activators, MN-1 cells, MN-1 cell line (AID 1612).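 Note: tested at 1 µM final; 0% = mean of DMSO vehicle wells on each plate; positive means more glutamate uptake than control and negative means less.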 The conditions noted are these: MN-1 motor neuron cells, stronger effect = higher value.
Experiment [19] can be described thus: 75Q-TubH aggregate inhibition, S. cerevisiae, yeast (AID 1616). To be noted: S. cerevisiae 75Q-TubH polyglutamine aggregation suppression; stronger effect = higher value.
Setting [20] is: stronger effect = lower value, cell number ratio, induced over uninduced.
Setting [21] is: measured here: relative caspase fold change +Dox/-Dox.
The mark [22] stands for this setting: measured here: total cells with miR-34 induction, stronger effect = lower value.
[23] abbreviates: measured here: total cells without miR-34 induction.
[24] abbreviates: MELAS cybrid survival, CellTiter-Glo 48 h, stronger effect = higher value.
Where [25] appears, read: Rieske KO mouse fibroblast survival, CellTiter-Glo 72 h.

6-phosphogluconate dehydrogenase, decarboxylating (Homo sapiens), sequence (P52209 whole entry, looked up): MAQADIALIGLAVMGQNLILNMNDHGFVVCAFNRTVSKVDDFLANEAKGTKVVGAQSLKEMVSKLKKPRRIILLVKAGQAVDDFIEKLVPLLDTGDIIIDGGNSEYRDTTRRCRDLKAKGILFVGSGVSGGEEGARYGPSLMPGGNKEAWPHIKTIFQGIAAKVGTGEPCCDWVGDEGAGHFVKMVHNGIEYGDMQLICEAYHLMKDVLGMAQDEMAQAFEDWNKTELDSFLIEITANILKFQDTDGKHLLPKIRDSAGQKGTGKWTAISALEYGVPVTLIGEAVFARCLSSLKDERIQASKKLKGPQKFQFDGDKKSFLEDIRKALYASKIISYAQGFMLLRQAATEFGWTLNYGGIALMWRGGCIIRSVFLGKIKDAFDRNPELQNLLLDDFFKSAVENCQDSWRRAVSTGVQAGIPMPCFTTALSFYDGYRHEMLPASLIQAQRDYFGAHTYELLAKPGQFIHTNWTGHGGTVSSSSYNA
Mitogen-activated protein kinase 7 (Homo sapiens), sequence (Q13164 whole entry, looked up, the tested form may be a part): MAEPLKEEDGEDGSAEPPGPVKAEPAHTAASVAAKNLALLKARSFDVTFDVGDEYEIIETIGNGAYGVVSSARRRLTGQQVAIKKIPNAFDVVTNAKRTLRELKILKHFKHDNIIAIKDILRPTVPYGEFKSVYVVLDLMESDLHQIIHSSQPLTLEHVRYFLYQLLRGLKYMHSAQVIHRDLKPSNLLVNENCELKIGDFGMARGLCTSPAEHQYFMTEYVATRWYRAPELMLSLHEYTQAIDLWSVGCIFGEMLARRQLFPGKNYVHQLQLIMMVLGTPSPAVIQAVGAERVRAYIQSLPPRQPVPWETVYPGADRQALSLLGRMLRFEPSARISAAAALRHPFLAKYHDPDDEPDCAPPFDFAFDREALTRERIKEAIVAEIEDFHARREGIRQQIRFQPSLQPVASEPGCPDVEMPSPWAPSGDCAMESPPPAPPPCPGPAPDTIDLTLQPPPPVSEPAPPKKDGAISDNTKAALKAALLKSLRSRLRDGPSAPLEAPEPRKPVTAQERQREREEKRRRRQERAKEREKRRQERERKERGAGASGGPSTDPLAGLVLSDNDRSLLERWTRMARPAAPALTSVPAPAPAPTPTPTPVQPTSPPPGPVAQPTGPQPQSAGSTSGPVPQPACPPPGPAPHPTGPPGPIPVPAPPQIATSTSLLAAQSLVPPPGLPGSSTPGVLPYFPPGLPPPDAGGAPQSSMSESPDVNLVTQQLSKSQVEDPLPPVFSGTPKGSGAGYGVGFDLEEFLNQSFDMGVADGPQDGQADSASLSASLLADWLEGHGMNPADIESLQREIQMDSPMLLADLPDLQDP

Turning to `CCC[C@@H]1C[C@@H](C(=O)N[C@@H]([C@H]2O[C@H](SC)[C@H](O)[C@@H](O)[C@H]2O)[C@@H](C)O)N(C)C1`, in experiment [1], the parasite load remaining was 63.5% (inactive). Also, in experiment [1], the viability (commonly a read-out of living cells in per cent, often relative to untreated cells) is 128%. The inhibition (usually the drop in the measured response relative to a control, in per cent) in [2] was -15.1% (inactive). Also, the call in experiment [3], in experiment [4] and in experiment [5] was inactive. The values for the fold change in experiment [6] (setting [20]) and in experiment [6] (setting [21]) were 0.837 (inactive) and 1.35, respectively. Besides, the cell count worked out at 8810 in [6] (setting [22]) and 10500 in [6] (setting [23]). In addition, the z-score in experiment [7] (setting [24]) is 0.52 (inactive) and 0.4 (inactive); in experiment [7] (setting [25]), -0.069 and -0.671; in experiment [9], -0.14 (inactive). In addition, the luciferase signal in [8] is 64 AU (inactive).

As for `CC(C)(S)[C@@H](N)C(=O)O`, the inhibition in [2] is 5.83% (inactive). In addition, the compound was classed as inactive in experiment [10], in experiment [3], in experiment [4], in experiment [5] and in experiment [11]. In addition, in experiment [8], the luciferase signal was 48 AU (inactive).

Take `N=c1ccn2c(n1)O[C@H]1[C@H](O)[C@@H](CO)O[C@H]12`: the parasite load remaining in experiment [1] was 29.5% (inactive). Moreover, the viability in experiment [1] was 73.5%. Also, the inhibition was -4.99% (inactive) in [2]; -16.9% in experiment [12] (BGB IC20 combo, at 0.005 µM); -39.5% in [12] (BGB IC40 combo, at 0.005 µM); -9.88% in experiment [12] (BGB IC40 combo, at 0.05 µM); -19.6% (inactive) in experiment [12] (at 0.5 µM); -12.9% in [12] (cisplatin combo, at 0.05 µM). The inhibition in experiment [12] (cisplatin combo, at 0.5 µM) was -20.7%; in experiment [12] (cisplatin combo, at 5 µM), -55.6%; in experiment [12] (measured here: 5 uM single agent, at 5 µM), -6.48%. For the same compound, in experiment [10], the AC50 (in general, the concentration giving half of the maximal activity seen) was 1180 nM (active). In addition, the result in experiment [3], in [4] and in experiment [11] was inactive. Also, the fold change was 1.14 (inactive) in experiment [6] (setting [20]) and 1 in [6] (setting [21]). In addition, the cell count is 3040 in experiment [6] (setting [22]) and 2660 in experiment [6] (setting [23]). Moreover, the z-score in experiment [7] (setting [24]) was -0.885 (inactive); in experiment [7] (setting [25]), -0.24; in experiment [9], -1.8 (inactive). Besides, in experiment [8], the luciferase signal was 44 AU (inactive).

Regarding `O=C(O)C1=CCCNC1`, in experiment [2], the inhibition was -3.98% (inactive). The fold change was 0.989 (inactive) and 0.96 (inactive) in experiment [6] (setting [20]); 0.827 and 0.802 in experiment [6] (setting [21]). Further, the cell count is 8890 and 8940 in [6] (setting [22]); 8980 and 9310 in experiment [6] (setting [23]). In addition, the luciferase signal in [8] is 48 AU (inactive). Also, the z-score in [9] is 0.54 (inactive) and -0.25 (inactive).

On to `CC[C@@]1(O)C[C@H](O[C@H]2C[C@H](N(C)C)[C@H](O[C@H]3C[C@H](O)[C@H](O[C@H]4CCC(=O)[C@H](C)O4)[C@H](C)O3)[C@H](C)O2)c2c(cc3c(c2O)C(=O)c2c(O)cccc2C3=O)[C@H]1C(=O)OC`, for which the parasite load remaining in experiment [1] is -0.835% (inactive). Besides, the viability in [1] came out at 14.5%. Moreover, the inhibition in [2] was 13.5% (inactive). The AC50 in experiment [10] is 14800 nM (active); in experiment [4] it was 332 nM (active); in experiment [5], 469 nM (active); in experiment [11] it was 11800 nM (active). In addition, the fold change was 1.94 (inactive) in experiment [6] (setting [20]) and 0.972 in experiment [6] (setting [21]). The cell count in [6] (setting [22]) is 1190; in experiment [6] (setting [23]), 612. Besides, the values for the z-score in experiment [7] (setting [24]), in experiment [7] (setting [25]) and in experiment [9] were 0.116, 2.56 and -1.88 (inactive), respectively.

`CCCn1c(=O)c2[nH]c(C3CCCC3)nc2n(CCC)c1=O`: the inhibition in [13] is 8.56%; in [2] it was 11.4% (inactive). The score in experiment [14] was 1.24. Also, in experiment [15], the rescue above control came to 18.1. Besides, the cytochrome c release ratio in experiment [16] came out at 0.92. This compound also gave an inhibition of aggregation in experiment [17] of 1.59%. The glutamate uptake change in experiment [18] is -12.9%. In addition, the aggregation suppression score in experiment [19] turned out to be 1.32. The fold change in experiment [6] (setting [20]) is 1.02 (inactive) and 0.942 (inactive); in experiment [6] (setting [21]), 1.07 and 0.717. For the same compound, the cell count in experiment [6] (setting [22]) is 7850 and 7600; in experiment [6] (setting [23]), 7700 and 8070. In addition, the z-score in experiment [9] is 1.02 (inactive) and 0.16 (inactive).
